Laboratory results: the supplement of paper PMC11732987, “Enantioselective OTUD7B fragment discovery through chemoproteomics screening and high-throughput optimisation” (Communications Chemistry, 2025)

Key:
Experiment in all cases: log2 ratio of Biotin-Ahx-Ub-VS probe labelling (fragment/DMSO); higher = less target engagement (more negative = stronger competition), active = hit call of the paper (q ≤ 0.05, log2 ratio ≤ -1)
Conditions in all cases: compound concentration: 200 uM; treatment time: 3 h
[1] = molecular target: T1, OTUD6B (UniProt Q8N6M0)
T1 sequence (whole entry): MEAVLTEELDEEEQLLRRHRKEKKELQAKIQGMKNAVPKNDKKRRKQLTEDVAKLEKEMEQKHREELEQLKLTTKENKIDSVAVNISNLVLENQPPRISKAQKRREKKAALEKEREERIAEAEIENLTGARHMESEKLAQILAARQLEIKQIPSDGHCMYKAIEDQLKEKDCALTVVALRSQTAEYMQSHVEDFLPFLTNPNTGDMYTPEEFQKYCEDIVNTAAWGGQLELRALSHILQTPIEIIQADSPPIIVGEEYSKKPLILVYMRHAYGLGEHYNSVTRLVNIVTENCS
Outline: (§1)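 Each value is an average log2 ratio of fragment to vehicle, tested by unpaired t-test. The underlying Spectronaut label-free quantities were global-median-normalised, and only proteins with ≥2 unique peptides were included. Triplicate HEK293T lysate samples (495 µg) were exposed to fragment at 200 µM or vehicle for 3 h, then to Biotin-Ahx-Ub-VS at 0.5 µM final for 1 h, before NeutrAvidin enrichment of labelled DUBs, LysC and trypsin digestion, and diaPASEF LC-MS/MS.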

[2] = molecular target: T2, OTUD7B (UniProt Q6GQQ9)
T2 sequence (whole entry): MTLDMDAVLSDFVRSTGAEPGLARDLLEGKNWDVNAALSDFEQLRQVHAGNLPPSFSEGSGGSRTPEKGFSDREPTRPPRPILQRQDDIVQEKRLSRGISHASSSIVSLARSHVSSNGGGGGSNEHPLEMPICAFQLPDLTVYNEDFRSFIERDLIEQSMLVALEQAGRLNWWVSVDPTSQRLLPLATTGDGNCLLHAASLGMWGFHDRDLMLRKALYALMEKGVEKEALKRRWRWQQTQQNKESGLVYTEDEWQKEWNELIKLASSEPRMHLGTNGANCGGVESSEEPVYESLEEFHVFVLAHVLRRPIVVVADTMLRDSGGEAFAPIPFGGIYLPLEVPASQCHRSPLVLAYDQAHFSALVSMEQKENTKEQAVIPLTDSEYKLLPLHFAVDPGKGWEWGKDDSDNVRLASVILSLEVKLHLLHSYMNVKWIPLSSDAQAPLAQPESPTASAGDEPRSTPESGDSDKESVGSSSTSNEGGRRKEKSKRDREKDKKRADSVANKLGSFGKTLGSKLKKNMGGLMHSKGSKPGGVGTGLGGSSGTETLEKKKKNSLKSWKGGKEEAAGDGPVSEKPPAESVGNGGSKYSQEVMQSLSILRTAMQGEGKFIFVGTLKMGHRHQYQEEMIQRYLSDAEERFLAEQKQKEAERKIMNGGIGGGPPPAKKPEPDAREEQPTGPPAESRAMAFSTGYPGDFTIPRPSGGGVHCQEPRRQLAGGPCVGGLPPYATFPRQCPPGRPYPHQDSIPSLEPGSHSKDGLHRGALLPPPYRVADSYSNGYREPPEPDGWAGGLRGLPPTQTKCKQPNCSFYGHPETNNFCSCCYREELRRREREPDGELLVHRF
Outline: as §1

[3] = molecular target: PRPF8 (UniProt Q6P2Q9)
Outline: as §1

[4] = molecular target: T3, PSMD7 (UniProt P51665)
T3 sequence (whole entry): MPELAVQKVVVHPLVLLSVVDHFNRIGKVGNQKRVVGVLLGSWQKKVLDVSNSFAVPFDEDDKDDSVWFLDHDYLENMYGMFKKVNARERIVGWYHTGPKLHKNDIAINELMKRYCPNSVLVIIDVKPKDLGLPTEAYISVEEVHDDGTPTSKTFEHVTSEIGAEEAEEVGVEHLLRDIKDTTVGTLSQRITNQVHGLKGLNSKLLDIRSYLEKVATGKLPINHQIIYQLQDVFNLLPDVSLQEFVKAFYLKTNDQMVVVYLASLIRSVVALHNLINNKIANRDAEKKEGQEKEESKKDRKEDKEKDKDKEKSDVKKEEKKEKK
Outline: as §1

[5] = molecular target: UCHL1 (UniProt P09936)
Outline: as §1

[6] = molecular target: T4, UCHL3 (UniProt P15374)
T4 sequence (whole entry): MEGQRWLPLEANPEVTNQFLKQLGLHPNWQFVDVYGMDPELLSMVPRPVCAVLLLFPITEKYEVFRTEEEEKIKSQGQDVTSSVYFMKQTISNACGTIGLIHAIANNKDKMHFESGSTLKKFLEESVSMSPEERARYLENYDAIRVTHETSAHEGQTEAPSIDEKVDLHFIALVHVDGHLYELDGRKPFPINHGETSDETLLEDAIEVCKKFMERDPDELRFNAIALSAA
Outline: as §1

[7] = molecular target: T5, UCHL5 (UniProt Q9Y5K5)
T5 sequence (whole entry): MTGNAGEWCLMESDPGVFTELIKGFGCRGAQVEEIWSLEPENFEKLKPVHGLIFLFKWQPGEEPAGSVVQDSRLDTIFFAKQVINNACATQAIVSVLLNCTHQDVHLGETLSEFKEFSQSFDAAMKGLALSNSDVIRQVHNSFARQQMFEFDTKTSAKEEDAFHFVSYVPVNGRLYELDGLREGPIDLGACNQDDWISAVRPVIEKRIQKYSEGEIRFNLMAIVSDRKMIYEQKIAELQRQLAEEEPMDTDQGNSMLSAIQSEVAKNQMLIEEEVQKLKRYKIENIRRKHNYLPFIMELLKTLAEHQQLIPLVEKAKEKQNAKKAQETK
Outline: as §1

[8] = molecular target: USP10 (UniProt Q14694)
Outline: as §1

[9] = molecular target: T6, USP15 (UniProt Q9Y4E8)
T6 sequence (whole entry): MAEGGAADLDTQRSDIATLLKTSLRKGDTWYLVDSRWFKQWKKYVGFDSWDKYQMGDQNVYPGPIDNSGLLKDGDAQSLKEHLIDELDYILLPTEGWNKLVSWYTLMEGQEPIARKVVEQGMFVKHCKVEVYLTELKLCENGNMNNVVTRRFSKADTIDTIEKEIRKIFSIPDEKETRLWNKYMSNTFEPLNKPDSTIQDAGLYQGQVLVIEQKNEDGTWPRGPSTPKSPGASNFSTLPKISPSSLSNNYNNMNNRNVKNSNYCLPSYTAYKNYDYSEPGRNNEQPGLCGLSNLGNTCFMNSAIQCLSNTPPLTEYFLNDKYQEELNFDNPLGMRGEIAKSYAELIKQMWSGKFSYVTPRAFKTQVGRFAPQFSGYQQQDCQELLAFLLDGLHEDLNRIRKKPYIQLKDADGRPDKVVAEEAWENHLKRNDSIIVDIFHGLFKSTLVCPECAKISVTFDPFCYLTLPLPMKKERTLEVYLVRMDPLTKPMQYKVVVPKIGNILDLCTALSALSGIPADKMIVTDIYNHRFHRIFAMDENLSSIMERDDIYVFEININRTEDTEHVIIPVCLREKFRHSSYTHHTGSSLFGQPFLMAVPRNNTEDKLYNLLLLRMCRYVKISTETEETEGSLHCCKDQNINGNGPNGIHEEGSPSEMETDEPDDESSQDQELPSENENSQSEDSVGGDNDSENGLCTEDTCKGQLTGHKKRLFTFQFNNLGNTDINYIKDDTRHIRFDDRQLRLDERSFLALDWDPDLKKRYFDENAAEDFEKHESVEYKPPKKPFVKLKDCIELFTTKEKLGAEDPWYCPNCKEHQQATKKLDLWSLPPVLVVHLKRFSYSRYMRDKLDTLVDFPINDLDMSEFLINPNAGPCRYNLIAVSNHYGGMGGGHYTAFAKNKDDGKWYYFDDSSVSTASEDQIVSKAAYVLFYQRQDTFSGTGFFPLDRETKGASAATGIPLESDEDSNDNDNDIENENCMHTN
Outline: as §1

[10] = molecular target: USP16 (UniProt Q9Y5T5)
Outline: as §1

Measured: log2 ratio of Biotin-Ahx-Ub-VS probe labelling

UCHL1, sequence (P09936 whole entry, looked up): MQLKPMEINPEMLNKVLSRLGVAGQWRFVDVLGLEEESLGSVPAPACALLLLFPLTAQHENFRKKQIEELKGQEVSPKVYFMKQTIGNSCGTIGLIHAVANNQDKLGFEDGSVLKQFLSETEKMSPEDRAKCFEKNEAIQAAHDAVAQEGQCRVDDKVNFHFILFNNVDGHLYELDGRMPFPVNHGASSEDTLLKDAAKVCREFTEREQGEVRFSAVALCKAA
USP10, sequence (Q14694 whole entry): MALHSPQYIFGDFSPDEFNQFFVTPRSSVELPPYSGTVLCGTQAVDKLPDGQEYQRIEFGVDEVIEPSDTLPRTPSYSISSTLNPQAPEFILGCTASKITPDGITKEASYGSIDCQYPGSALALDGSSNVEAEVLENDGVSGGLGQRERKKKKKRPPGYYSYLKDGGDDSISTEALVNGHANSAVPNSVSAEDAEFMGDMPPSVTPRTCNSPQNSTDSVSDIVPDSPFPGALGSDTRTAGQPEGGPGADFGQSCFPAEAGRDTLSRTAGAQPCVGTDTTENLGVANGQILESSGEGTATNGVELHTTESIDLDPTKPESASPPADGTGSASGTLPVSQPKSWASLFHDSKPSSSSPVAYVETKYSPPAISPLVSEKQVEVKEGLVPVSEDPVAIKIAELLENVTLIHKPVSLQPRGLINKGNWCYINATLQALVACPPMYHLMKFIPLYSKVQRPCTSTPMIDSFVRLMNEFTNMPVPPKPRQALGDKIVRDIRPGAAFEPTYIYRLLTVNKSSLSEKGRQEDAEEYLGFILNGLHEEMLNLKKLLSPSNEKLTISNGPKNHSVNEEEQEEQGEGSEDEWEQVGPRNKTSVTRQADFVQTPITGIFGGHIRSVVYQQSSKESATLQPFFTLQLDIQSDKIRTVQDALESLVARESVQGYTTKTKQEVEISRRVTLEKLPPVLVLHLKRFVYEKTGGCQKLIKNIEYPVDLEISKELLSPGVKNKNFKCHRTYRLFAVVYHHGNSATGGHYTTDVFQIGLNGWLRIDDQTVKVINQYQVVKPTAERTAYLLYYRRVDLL
USP16, sequence (Q9Y5T5 whole entry, looked up): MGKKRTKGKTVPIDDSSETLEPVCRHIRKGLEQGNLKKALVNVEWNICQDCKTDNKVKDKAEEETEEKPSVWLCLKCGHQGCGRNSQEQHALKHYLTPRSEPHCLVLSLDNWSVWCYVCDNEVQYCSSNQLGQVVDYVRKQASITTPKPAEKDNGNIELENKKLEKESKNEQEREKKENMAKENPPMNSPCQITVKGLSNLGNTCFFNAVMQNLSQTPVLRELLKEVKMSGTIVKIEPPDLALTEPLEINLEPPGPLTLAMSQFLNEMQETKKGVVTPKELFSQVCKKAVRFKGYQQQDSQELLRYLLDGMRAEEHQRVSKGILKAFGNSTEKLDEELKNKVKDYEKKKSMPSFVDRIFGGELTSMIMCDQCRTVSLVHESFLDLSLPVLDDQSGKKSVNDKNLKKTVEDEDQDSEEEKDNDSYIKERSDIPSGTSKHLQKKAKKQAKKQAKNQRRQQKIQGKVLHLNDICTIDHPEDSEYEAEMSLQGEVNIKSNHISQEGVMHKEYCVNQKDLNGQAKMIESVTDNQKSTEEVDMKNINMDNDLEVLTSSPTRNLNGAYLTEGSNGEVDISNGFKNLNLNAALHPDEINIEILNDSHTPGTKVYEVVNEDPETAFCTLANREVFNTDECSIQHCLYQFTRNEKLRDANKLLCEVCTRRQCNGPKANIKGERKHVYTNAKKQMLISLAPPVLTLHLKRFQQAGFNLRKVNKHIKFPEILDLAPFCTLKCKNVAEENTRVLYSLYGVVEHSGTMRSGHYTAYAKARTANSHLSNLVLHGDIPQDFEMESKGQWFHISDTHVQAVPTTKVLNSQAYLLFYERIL

O=C(CCl)Nc1ccc(Cl)c(F)c1
inactive: [1] -0.448 | [3] 0.0807 | [4] -0.221 | [6] -0.216 | [7] -0.398 | [8] -0.142 | [9] -0.331 | [10] 0.323
active: [2] -1.15 | [5] -1.36
